Drawing on the supplement of paper PMC13380429, this text covers SARS-CoV-2 infection rate for 32 compounds.

A number with no mark means an inactive call.

This assay concerns Vero E6 infected with SARS-CoV-2. Kind of assay: SARS-CoV-2 infection rate relative to infected DMSO; higher = more infection, active = 60 or less. Particulars: 24 h.
For `Nc1ncnc2c1ncn2[C@H]1CC[C@@H](CO)O1` [dideoxyadenosine] (10 µM), the SARS-CoV-2 infection rate is 99%.

Take `C[C@H](CCC(=O)O)[C@H]1CC[C@H]2[C@@H]3CC[C@@H]4C[C@H](O)CC[C@]4(C)[C@H]3CC[C@]12C` [lithocholic-acid] (10 µM): the SARS-CoV-2 infection rate was 110%.

As for `COc1ccc(-c2oc3c(CC=C(C)C)c(O[C@@H]4O[C@H](CO)[C@@H](O)[C@H](O)[C@H]4O)cc(O)c3c(=O)c2O[C@@H]2O[C@@H](C)[C@H](O)[C@@H](O)[C@H]2O)cc1` [icariin] (10 µM), the SARS-CoV-2 infection rate was 106%.

`CCC(CC)(NC(=O)C(C)C)C(=O)N[C@@H](CCCNC(=N)N)C(=O)NC1(C(=O)NC(c2ccc(F)cc2)c2ccc(F)cc2)CCCC1` (10 µM): the SARS-CoV-2 infection rate is 116%.

As for `Cn1c(C#N)ccc1-c1ccc2c(c1)C(C)(C)OC(=S)N2` [tanaproget] (10 µM), the SARS-CoV-2 infection rate was 102%.

Turning to `C[C@]12COC(=O)C[C@@H]1CC[C@@H]1[C@@H]2CC[C@@]2(C)[C@H]1CC[C@]2(C)O` [Oxandrolone] (10 µM), the SARS-CoV-2 infection rate was 112%.

Turning to `NCCCNCCSP(=O)(O)O` [amifostine] (10 µM), the SARS-CoV-2 infection rate is 100%.

As to `O=C/C=C/c1ccccc1` [cinnamaldehyde] (10 µM), the SARS-CoV-2 infection rate was 104%.

Take `CCCCCCCCCCCC(=O)N(CCO)CCO` [lauric-diethanolamide] (10 µM): the SARS-CoV-2 infection rate is 108%.

Take `Cc1ncc(Cl)cc1NCc1ccc(C(=O)N[C@@H](CC2CCCC2)C(=O)NC2CC2)s1` (10 µM): the SARS-CoV-2 infection rate was 106%.

As to `O=C(Nc1ccccc1)N[C@H]1C[C@H](C(=O)O)Nc2cc(Cl)cc(Cl)c21` (10 µM), the SARS-CoV-2 infection rate is 106%.

As to `C1=N/C2=N/c3ccc(OCCN4CCCC4)c(c3)COC/C=C/COCc3cccc(c3)C(=C1)N2` [pacritinib] (0.833333 µM), the SARS-CoV-2 infection rate was 80%.

For the compound `C=CC(=O)N1CCC[C@@H](n2nc(-c3ccc(Oc4ccccc4)cc3)c3c(N)ncnc32)C1` [ibrutinib] (10 µM), the SARS-CoV-2 infection rate is 109%.

Consider `Cc1ccc(S(=O)(=O)/C=C/C#N)cc1` (0.833333 µM), for which the SARS-CoV-2 infection rate was 112%.

`O=C(O)c1cc(O)c2c(c1)C(=O)c1cccc(O)c1C2=O` [rhein] (10 µM): the SARS-CoV-2 infection rate is 99.5%.

Regarding `CC(C)CN(C[C@@H](OP(=O)(O)O)[C@H](Cc1ccccc1)NC(=O)O[C@H]1CCOC1)S(=O)(=O)c1ccc(N)cc1` [fosamprenavir] (10 µM), the SARS-CoV-2 infection rate is 109%.

As to `NCC(=O)O` (10 µM), the SARS-CoV-2 infection rate was 104%.

With `CN(C)C(=O)N[C@H]1CC[C@H](CCN2CCN(c3cccc(Cl)c3Cl)CC2)CC1` [cariprazine] (10 µM), the SARS-CoV-2 infection rate is 113%.

For `O=C(O)CCc1ccc(NCc2cccc3c2CCCN3CCOc2ccccc2)cc1F` (10 µM), the SARS-CoV-2 infection rate is 110%.

As for `CC(C)(C)c1ccc(C(=O)Nc2cn3cc(-n4ccnc4)ccc3n2)cc1` (10 µM), the SARS-CoV-2 infection rate was 100%.

`COc1cc2c(NC3CCN(C(C)C)CC3)nc(C3CCCCC3)nc2cc1OCCCN1CCCC1` (10 µM): the SARS-CoV-2 infection rate was 22.5% (active).

For `O=C(Nc1cccnc1)N1CCC(Cc2cccc(Oc3ccc(C(F)(F)F)cn3)c2)CC1` (0.833333 µM), the SARS-CoV-2 infection rate was 95.5%.

In the case of `CN(C/C=C/C#CC(C)(C)C)Cc1cccc2ccccc12` [terbinafine] (10 µM), the SARS-CoV-2 infection rate is 81%.

As for `Cc1cc(=O)[nH]c(=S)[nH]1` [methylthiouracil] (10 µM), the SARS-CoV-2 infection rate was 104%.

In the case of `CC(C)Nc1cccnc1N1CCN(C(=O)c2cc3cc(NS(C)(=O)=O)ccc3[nH]2)CC1` [delavirdine] (10 µM), the SARS-CoV-2 infection rate is 110%.

For the compound `NCC(CC(=O)O)c1ccccc1` (configuration not stated) [fenigam] (10 µM), the SARS-CoV-2 infection rate was 89%.

On to `CN(C)CCCNC(=O)c1ccc(-c2cc(O)c3ncccc3c2)cc1` (0.833333 µM), for which the SARS-CoV-2 infection rate is 108%.

Consider `CC(Cc1ccc(O)cc1)NCC(O)c1cc(O)cc(O)c1` (configuration not stated) [fenoterol] (10 µM), for which the SARS-CoV-2 infection rate was 106%.

For `c1cc2c3c(c1)c1c(n3CCNC2)CCCC1` (10 µM), the SARS-CoV-2 infection rate is 104%.

On to `Cc1cccc(C)c1NC(=O)c1ccc(N)cc1` [ameltolide] (10 µM), for which the SARS-CoV-2 infection rate was 109%.

In the case of `O=C(O)[C@]1(Cc2cccc(Nc3nccs3)n2)CC[C@@H](Oc2cccc(Cl)c2F)CC1` (0.833333 µM), the SARS-CoV-2 infection rate is 106%.

As for `CCOC(=O)OC(C)OC1=C(C(=O)Nc2ccccn2)N(C)S(=O)(=O)c2ccccc21` (configuration not stated) [ampiroxicam] (10 µM), the SARS-CoV-2 infection rate is 102%.
